# Screening data as filed in PubChem.
# SNCA viab count: cell viability loss counter-screen. Potency, µM (highest dose often 57.1 µM), inactives show at the top dose activity change, negative = cytotoxicity, actives largely listed as cytotoxic. actives 0.12% (n = 150,000). AID 1671193. HEK-293-SNCA-luc viability, GF-AFC fluorescence, 24 h;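 further: 0% = DMSO-treated cells and -100% = medium-only wells without cells; nearly all actives have a fitted effect of over 30% in size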
#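 Cytotoxicity counterscreen: after 24 h compound treatment of genome-edited SNCA-luciferase HEK-293 cells, live-cell protease substrate GF-AFC read by fluorescence after 30 min; activity scaled between DMSO (0%) and medium-only (-100%), curves Hill-fitted.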
# HEK293 tox: cytotoxic compounds in HEK 293 cells. AID 1345083. Potency, µM (titrated, usually from 115 µM), for the others: at the top dose activity change, negative = cytotoxicity, usual class: inhibitors. HEK 293 viability, ATP luminescence (CellTiter-Glo), 48-72 h. actives 6.6% (n = 94,000); further: on the % scale 0 is the no-effect control and ±100 the full control effect; nearly all actives have a fitted effect of over 60% in size
#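 CellTiter-Glo luminescence (cellular ATP) was read after 48 or 72 hr of compound exposure at 37 degree Celsius. Cells were HEK 293 plated at 250 cells/well.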
# SNCA expr inh: SNCA gene expression inhibition; HEK-293 SNCA-luciferase knock-in, luminescence, 24 h; Potency, µM (series often up to 57.2 µM), for the others: at the top dose activity change, negative = inhibition, usual class: inhibitors; actives 0.17% (n = 140,000); AID 1671194;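 further: plate controls were DMSO cells for no effect and cell-free wells for full effect; nearly all actives have a fitted effect of over 45% in size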
# 3T3 cytotox: NIH 3T3 cell cytotoxicity; NIH 3T3 viability, CellTiter-Glo ATP luminescence, 48-72 h; Potency, µM (series often up to 96.7 µM), inactives show at the highest dose activity change, negative = cytotoxicity, usual class: inhibitors; actives 4.3% (n = 94,000); AID 1345082; further: on the % scale 0 is the no-effect control and ±100 the full control effect; nearly all actives have a fitted effect of over 55% in size
#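 First NIH 3T3 cells are plated at 400 cells/well; next compound is pinned in; then plates incubate 48 or 72 hr at 37 °C; finally CellTiter-Glo is added and luminescence read after 10 min.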
# NPR1 antag: blocks ANP-stimulated signaling of human Npr1 receptor | P16066 | HEK293 hNpr1 GloSensor cGMP, ANP-stimulated luminescence | Potency, µM (series often up to 46.3 µM), for inactives: at the highest dose activity change, negative = inhibition, hits mostly inhibitors | actives 1.6% (n = 76,000) | AID 1347048; calls by dose curve; further: on the % scale 0 is the no-effect control and ±100 the full control effect; nearly all actives have a fitted effect of over 60% in size
#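 Compound pre-incubated 30 min at room temperature on GloSensor-loaded HEK293 cells stably carrying hNpr1 and the pGS-40F cGMP biosensor. Stimulation uses hNppA at 0.1 nM final; luminescence is taken at baseline and 20 min post-agonist.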
# FLuc inh-1: Photinus pyralis luciferase inhibition; AID 1347043; purified P. pyralis luciferase, luminescence, biochemical; actives 2.5% (n = 76,000); P08659; Potency, µM (titrated, usually from 115 µM), actives largely listed as inhibitors; further: on the % scale 0 is the no-effect control and ±100 the full control effect; nearly all actives have a fitted effect of over 65% in size
# Target sequence (P08659 whole entry, looked up): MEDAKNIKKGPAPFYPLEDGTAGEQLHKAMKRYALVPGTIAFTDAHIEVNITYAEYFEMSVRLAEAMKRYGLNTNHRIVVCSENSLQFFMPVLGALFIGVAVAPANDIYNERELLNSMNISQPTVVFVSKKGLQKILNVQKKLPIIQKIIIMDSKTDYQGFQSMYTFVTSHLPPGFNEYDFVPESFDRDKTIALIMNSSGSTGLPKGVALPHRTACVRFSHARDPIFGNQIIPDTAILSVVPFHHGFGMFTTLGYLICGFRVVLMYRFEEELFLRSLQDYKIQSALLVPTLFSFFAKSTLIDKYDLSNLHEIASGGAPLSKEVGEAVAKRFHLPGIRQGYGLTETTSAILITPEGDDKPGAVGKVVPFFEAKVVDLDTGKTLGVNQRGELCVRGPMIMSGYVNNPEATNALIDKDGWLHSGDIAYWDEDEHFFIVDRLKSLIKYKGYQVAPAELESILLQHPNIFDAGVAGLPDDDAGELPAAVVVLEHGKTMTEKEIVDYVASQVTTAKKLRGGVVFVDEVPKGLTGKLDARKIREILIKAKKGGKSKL
#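 Luminescence read by CCD imager after adding enzyme (10nM final) to wells holding compound, titrated in qHTS. Substrates 10uM each D-luciferin and ATP; buffer 50mM Tris acetate pH 7.5, 10mM Mg acetate, Tween-20, BSA.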
# FLuc SDR -ATP: firefly luciferase binding stabilization, ATP absent. shares compounds with FLuc inh-1. actives 7.8% (n = 1,300). Purified FLuc-C-HiBiT, Nano-Glo HiBiT luminescence, no ATP. Potency, µM (highest dose often 32.7 µM), for the others: at the highest dose activation (signal gain), hits mostly activators; further: nearly all actives have a fitted effect of over 55% in size
# FLuc SDR ATP: binders stabilizing firefly luciferase, plus ATP; Potency, µM (top dose mostly 32.7 µM), inactives show at the highest dose activation (gain of signal), actives largely listed as activators; shares compounds with FLuc inh-1; purified FLuc-C-HiBiT + ATP, HiBiT complementation luminescence; actives 8.7% (n = 1,300);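 further: signal reports ligand binding via conformational change of the enzyme rather than luciferase catalysis; % of control where 0% means no effect; nearly all actives have a fitted effect of over 55% in size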
# FLuc inh-2: blocks firefly luciferase enzymatic activity; Potency, µM (doses to about 32.7 µM), for the others: at the highest dose activity change, negative = inhibition, usual class: inhibitors; AID 1963320; purified FLuc-C-HiBiT enzyme, luciferin luminescence; actives 42% (n = 1,300); shares compounds with FLuc inh-1; further: on the % scale 0 is the no-effect control and ±100 the full control effect; nearly all actives have a fitted effect of over 70% in size
# An asterisk follows results filed as active; i = inactive; ? = inconclusive; nt = not tested or not shown; [ ] = another dose, or the depositor's remark. This is a sample that favours compounds with a hit; in the whole collection about 7.4% have one here. Unless noted, the call rests on the fitted dose curve; in most records, active means well fitted curve in the direction sought with a large enough effect; inconclusive means small, poorly fitted or top-dose-only effect, or another doubt; inactive means no such curve, though single readings can be large; an effect the other way counts as inactive or inconclusive. Potency means the concentration at half of the fitted maximal effect.
SMILES,SNCA viab count,HEK293 tox,SNCA expr inh,3T3 cytotox,NPR1 antag,FLuc inh-1,FLuc SDR -ATP,FLuc SDR ATP,FLuc inh-2
Cc1ccc2nc(-c3ccc(NC(=O)COc4ccccc4C(C)(C)C)cc3)sc2c1,12%,nt,22%,nt,nt,nt,19%,12%,?
CCOc1ncccc1C(=O)OCC(=O)Nc1ccc(-c2nc3ccc(C)cc3s2)cc1,nt,nt,nt,nt,nt,nt,22%[65.7 µM],19%[65.7 µM],?
COCCN1CCOc2nc(-c3cccc(N(C)C)c3)ncc2C1=O,nt,nt,nt,nt,nt,nt,28%[49.3 µM],?,?
Cc1cnc(CC2CCN(Cc3cccc(F)c3)C2)n1CC1CC1 (stereo not given),-19%,?,13%,?,nt,nt,nt,nt,nt
Cc1ccc(-n2c(C3CCN(C(=O)c4cc(C)ccc4C)CC3)n[nH]c2=O)cc1,-5%,-28%,-2%,?,1%,i,nt,nt,nt
COc1ccc(OCC2(C)COc3ccc(C(=O)N(C)C)cc3N2)cc1 (stereo not given),?,?,?,-30%[138 µM],?,i,nt,nt,nt
O=C(c1cc2ccc3cccnc3c2[nH]1)N1CCCCC1,-2%,nt,?,nt,nt,nt,11µM*,?,1.6µM*
CC[C@H]1CN(C(=O)c2ccc(F)cc2)CC[C@H]1CC(=O)Nc1nccs1,-11%[87.6 µM],?,-13%[87.6 µM],?,-14%[70.6 µM],i,nt,nt,nt
COc1ccccc1-c1cccc(CN2CCCC(C(=O)NC3CC3)C2)c1 (stereo not given),9%,?,-16%,?,nt,nt,nt,nt,nt
CC(C)C(=O)N1CCC(Cc2ccc(C(N)=O)cc2)CC1,-6%,-20%,-1%,-10%,3%,i,nt,nt,nt
COc1ccccc1-c1ccc(C(=O)N2CCC(N[S+](=O)([O-])c3c(C)noc3C)CC2)cc1,?,?,15%,?,nt,nt,nt,nt,nt
CCn1ncc(NC(=O)Cn2ncc3cc(-c4ccc(N(C)C)cc4)ccc32)n1,-4%,?,-5%,?,?,0.25µM*,?,?,0.79µM*
CCn1ncc(NC(=O)Cn2ncc3cc(-c4ccc(C)cc4F)ccc32)n1,-21%,-54%,39%,-65%,?,14µM*,20%,13%,?
CNC(=O)c1cc2cc(-c3c(C)noc3C)nc(-c3cccnc3)c2o1,10%[87.6 µM],?,22%[87.6 µM],?,-11%[70.6 µM],i,nt,nt,nt
Cn1ncc(N2CCCC(CC(=O)N3CCCCCC3)C2)cc1=O (stereo not given),-13%,-26%,-14%,-23%,-19%,i,nt,nt,nt
CC1CCCN(c2ncnc3c2cnn3-c2ccccc2)C1 (stereo not given),nt,nt,nt,nt,nt,nt,2.5µM*,?,0.44µM*
COc1ccc(NC(=O)N2CCc3c(C(=O)N(C)C)cccc32)cc1,0%,?,?,?,4µM*,0.25µM*,?,0.16µM*,0.11µM*
c1nnc(CC2CCNCC2)n1CC1CC1,6%,1%,-21%,-5%,10%,i,nt,nt,nt
COc1ccc(-c2cc(N3CCCC(NC(=O)c4ccc(OC)c(OC)c4)C3)n[nH]2)cc1 (stereo not given),-10%,?,29%,?,-15%,3.2µM*,?,?,3.9µM*
Cc1nn2c(c1-c1cccnc1N1CCOCC1)N(Cc1ccccc1F)CCC2,-2%[87.6 µM],?,-10%[87.6 µM],?,-18%[70.6 µM],i,nt,nt,nt
COCCNC(=O)c1cc(-c2ccc(Cl)cc2Cl)nc2c1cnn2C,-1%,-16%,-3%,?,nt,nt,nt,nt,nt
CC(C)N1C(=O)C(CC(=O)NCCc2c[nH]c3ccccc23)=C2CCCCC21 (stereo not given),3%,-21%,1%,-27%,-17%,i,nt,nt,nt
Cc1ccc(-c2noc([C@@H]3Cc4nc[nH]c4CN3C(=O)Nc3cccc(F)c3)n2)cc1,?,79µM*,14%[87.6 µM],?,?,10µM*,16%[49.3 µM],14%[49.3 µM],?
CCOc1ccc(C(=O)N2CCC3(CC2)C(=O)N(CC)c2ccccc23)cc1OCC,-1%,?,3%,-19%,1%,i,nt,nt,nt
COc1ccccc1-c1nnc2ccc(C(=O)NCc3cccs3)cn12,6%,-12%,22%,-22%,nt,nt,nt,nt,nt
COc1ccc(-c2cc(=O)c3cc(OCC(=O)OC(C)C)ccc3o2)cc1,-11%,nt,18%,nt,nt,nt,?,?,3.9µM*
COc1ccc(S(=O)(=O)N2CCCCC2c2nc(-c3cnccn3)n[nH]2)cc1 (stereo not given),9%,-5%,6%,1%,0%,i,nt,nt,nt
Cc1ccc(OCC(=O)N2CCC(N3CC4CC(C3)[C@H]3CCCC(=O)N3C4)CC2)cc1 (stereo not given in full),-9%,1%,-15%,1%,-14%,i,nt,nt,nt
